# Hits are enriched below; roughly 5.2% of the tested compounds scored in any of these assays.
# PK Bst – modulators of Bacillus stearothermophilus pyruvate kinase | purified pyruvate kinase, luminescence ATP production; ribose 5-phosphate activator present at AC10 | Potency, µM | hit rate 1.2% among 51,000 | AID 361; in the data active = potency below about 11 µM; inconclusive = mostly about 12 µM to 25 µM;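 the screen sought inhibitors and activators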
# Luciferase inh – blocks Photinus pyralis firefly luciferase activity; P08659; purified firefly luciferase, luminescence, 8 min; Potency, µM (doses to about 57.1 µM), actives largely listed as inhibitors; hit rate 2.2% among 72,000; also: nearly all actives have a fitted effect of over 40% in size
#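 qHTS concentration-response profiling: light output of P. pyralis luciferase with luciferin and 10 uM ATP, imidazole buffer pH 7.2. Read by luminescence after 8-min room-temperature incubation.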
# TSHR agonist – TSH receptor (human) agonism. AID 926. hit rate 0.48% among 73,000. HEK293-CNG-TSHR cells (CNG channel as cAMP sensor), membrane potential dye, cAMP. P16473. Potency, µM (doses to about 57.1 µM), hits mostly activators; active = well fitted activation curve with a large enough effect in the main read-out, with a control signal flat, not every such curve was filed as active; inconclusive = small, poorly fitted or top-dose-only effect, or a change in a side signal; inactive = no such curve, though single readings can be large or run the other way; reference of the percent scale not stated here;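 also: the control signal comes from parental cells without the receptor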
# Target sequence (P16473 whole entry, looked up): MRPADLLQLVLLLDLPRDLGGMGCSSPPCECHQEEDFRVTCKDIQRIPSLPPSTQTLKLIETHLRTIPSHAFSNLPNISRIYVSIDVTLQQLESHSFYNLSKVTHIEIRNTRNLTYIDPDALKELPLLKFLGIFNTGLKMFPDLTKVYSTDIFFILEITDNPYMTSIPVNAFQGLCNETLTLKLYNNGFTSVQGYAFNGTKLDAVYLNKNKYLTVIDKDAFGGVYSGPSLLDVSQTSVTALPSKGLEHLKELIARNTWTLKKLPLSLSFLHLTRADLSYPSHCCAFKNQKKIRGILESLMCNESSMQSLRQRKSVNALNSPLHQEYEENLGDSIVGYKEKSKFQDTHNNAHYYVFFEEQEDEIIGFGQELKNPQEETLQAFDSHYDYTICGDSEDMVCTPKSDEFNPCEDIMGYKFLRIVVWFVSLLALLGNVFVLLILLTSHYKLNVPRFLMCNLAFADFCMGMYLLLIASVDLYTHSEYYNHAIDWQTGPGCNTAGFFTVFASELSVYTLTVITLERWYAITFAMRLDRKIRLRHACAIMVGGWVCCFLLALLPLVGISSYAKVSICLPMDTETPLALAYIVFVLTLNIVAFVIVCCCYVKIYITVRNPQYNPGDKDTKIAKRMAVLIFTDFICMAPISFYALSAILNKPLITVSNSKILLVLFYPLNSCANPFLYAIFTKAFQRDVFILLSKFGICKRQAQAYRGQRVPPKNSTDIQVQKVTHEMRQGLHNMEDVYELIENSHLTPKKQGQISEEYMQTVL
#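 cAMP rise detected as CNG-channel membrane depolarization by fluorescent dye (emission 590 nm), 30 min after compound, following 60 min dye loading containing 100 uM RO 20-1724 at room temperature. Cells: TSHR/CNG HEK 293, with parental CNG HEK 293 as control.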
# HEK293 cAMP cs – parental HEK293 cAMP activation (counter-screen) | parental HEK293 CNG cAMP sensor, membrane potential fluorescence | Potency, µM (highest dose often 57.1 µM), usual class: activators | hit rate 2.5% among 73,000 | AID 938; also: nearly all actives have a fitted effect of over 55% in size
#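 Parental HEK 293 cells stably expressing a modified CNG channel (no TSHR) report cAMP rise as membrane depolarization. Membrane potential dye with 100 uM RO 20-1724 was loaded for 60 min at room temperature, then compound added for 30 min; fluorescence read at 590 nm.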
# A number is an active result; 0 = inactive; ? = inconclusive; - = no result shown; [ ] = dose if it differs, or a comment. Unless noted, calls follow the shape of the dose curve; as a rule, active = well fitted curve in the direction sought with a large enough effect; inconclusive = small, poorly fitted or top-dose-only effect, or another doubt; inactive = no such curve, though single readings can be large; an effect the other way counts as inactive or inconclusive.
SMILES,PK Bst,Luciferase inh,TSHR agonist,HEK293 cAMP cs
COc1ccccc1NC(=O)C1=C(C)Nc2nnnn2C1c1cccc(C)c1 (stereo unspecified),-,0,0,0
Cc1c(NC(=O)c2cc3nc(-c4ccccc4)cc(C)n3n2)c(=O)n(-c2ccccc2)n1C,0,0,0,0
CSc1nnc2n(C3CCCCC3)c(=O)c3c4c(sc3n12)CCCC4,0,0,-,-
Nc1nc(-c2ccc3c(c2)CCCC3)cs1,?,13µM,0,0
CCSc1nnc(-c2cccc(S(=O)(=O)N(CC)CC)c2)n1Cc1ccccc1,0,0,?,16µM
O=S(=O)(c1ccccc1)N1CCN(C2CCCCCCC2)CC1,0,0,0,0
O=C(c1cc(-c2ccc(Cl)cc2)on1)N1CCOCC1,-,13µM,0,0
COc1ccc(C(c2nnnn2CCc2ccccc2)N2CCN(C3CCCC3)CC2)cc1OC (stereo unspecified),0,0,0,0
Cc1cccc(OCc2nnc(SCC(=O)N(C(C)C)C(C)C)n2Cc2ccco2)c1C,0,0,?,7.9µM
CCCCn1c(=O)n(C)c(=O)c2c3c(sc21)COC(C)(C)C3,0,0,-,-
Cc1nn(C(=O)c2cccs2)c(N)c1-c1ccccc1,-,16µM,0,0
CC(=O)c1cccc(NC(=O)Nc2ccc(C(=O)N3CCCC3)cc2)c1,-,2.5µM,0,0
FC(F)(F)c1cc(-c2ccccc2)nc(N2CCCCC2)n1,0,0,0,0
c1ccc(N2CCN(c3nc4cc5c(cc4s3)OCO5)CC2)cc1,-,?,0,0
COc1ccc(C(c2nnnn2C2CCCC2)N2CCC(C)CC2)cc1 (stereo unspecified),0,0,?,20µM
COc1ccc(C(=O)Nc2ccc(Cl)cc2C(=O)NCc2ccco2)cc1OC,-,0,?,25µM
Cc1c(C(=O)N2CCN(c3ccccn3)CC2)oc2ccccc12,-,0,0,0
CCN(CC)S(=O)(=O)c1cccc(-c2nnc(SCc3ncc(-c4ccccc4)o3)n2C)c1,0,0,?,?
CC(C)(C)NC[C@H](O)c1cc(O)cc(O)c1,-,0,?,16µM
COc1ccc(S(=O)(=O)N2CCC(O)(c3ccc(Cl)cc3)CC2)cc1,0,0,?,?
O=C(Nc1ccc(NC(=O)C2CCCCC2)cn1)c1ccco1,0,5µM,0,0
CSc1nnc2n(-c3ccccc3)c(=O)c3c4c(sc3n12)CCC4,2.8,0,0,0
CCCC/C=C/C(NC(=O)Oc1cccc(C(F)(F)F)c1)c1ccccc1 (stereo unspecified),-,-,?,25.1µM
O=C(C1CC1c1ccccc1)N1CCN(c2cccc(Cl)c2)CC1 (stereo unspecified),0,0,?,32µM
CNc1oc(-c2ccco2)nc1C#N,0,0,0,0
SMILES,PK Bst,Luciferase inh,TSHR agonist,HEK293 cAMP cs
O=C(c1ccccc1)c1nnc(-c2ccccc2F)o1,8.5,4µM,0,0
CC(=O)Nc1cccc(C)c1,-,-,0,0
CC1(C)C(=O)OC(C(=O)c2ccccc2)C(C)(C)C1=O (stereo unspecified),-,0,0,0
c1cc(N2CCCC2)ccc1C(c1nnnn1C1CCCCC1)N1CCOCC1 (stereo unspecified),0,0,0,0
Brc1ccc(-c2cnnc(N3CCCC3)n2)cc1,2.4,0,-,-
Cc1ccc(S(=O)(=O)Nc2nc3ccc(S(=O)(=O)N4CCCC4)cc3s2)cc1,0,0,0,0
Cc1onc(-c2ccccc2)c1C(=O)Nc1ccccc1N1CCOCC1,0,0,-,0
COc1ccc(NC(=O)c2cc3ccccn3n2)cc1,-,6.3µM,0,0
CCOc1ccc(OCCSc2nnnn2C2CCCCC2)cc1,0,0,?,20µM
CCOC(=O)C(/C(N)=N/C(=O)Nc1ccccc1)=C(\C)O,-,13µM,0[11.4 µM],0
COc1cc(OC)c(/C=C2/C(=O)Nc3ccccc32)c(OC)c1,-,0,0,0
O=C(Nc1ccc(NC(=O)C23CC4CC(CC(C4)C2)C3)cn1)c1ccco1,0,0,0,0
C[C@@H](C(=O)Nc1ccc2ccccc2c1)[C@@H]1C[C@@]1(C)[C@@H](NC(=O)c1ccncc1Cl)c1ccccc1,-,-,0,0
O=C(OCc1cc(-c2ccccc2)no1)c1ccc2ccccc2n1,0,0,0,0
C=CCOc1ccc(/C(O)=C2/C(=O)C(=O)N(CCN3CCOCC3)C2c2ccc(C)cc2)cc1 (stereo unspecified),0,0,0,0
CCOc1ccccc1Cn1c(=O)oc2ccc(C)cc21,0,0,?,25.1µM
Cc1cc(OCC(=O)Nc2ccc3c(c2)OCCO3)ccc1Cl,0,0,?,0.251µM
